Many of the other results were omitted from the sample, so hits are more common in it than they were.
PKA kinase inh: blocks human protein kinase A activity; P17612; PKA Kemptide phosphorylation, Kinase-Glo ATP luminescence; inhibition, % at 6 µM; hit rate 0.1% among 65,000;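 active means inhibition above the screen-wide mean inhibition plus 3 SD, cut at about 21% in these data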
JNK3 inh: blocks human JNK3 kinase activity; hit rate 0.61% among 60,000; purified JNK3 kinase activity, HTS; inhibition, % at 8 µM; P53779; in the data active means inhibition above about 17%;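 further: 0% = DMSO and 100% = reference inhibitor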
hDAT+cocaine: modulates human dopamine transporter uptake under cocaine; B-score at 10 µM; LLC-PK1 hDAT cells, [14C]-dopamine uptake with cocaine IC80; actives deviate in either direction; hit rate 1.3% among 110,000; AID 449768;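 active means Z score or B-score, a plate-position-corrected score, falls beyond the plate's 99.7% confidence bounds, in either direction; inactive means both scores lie inside the 99.7% bounds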;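 further: scored against the spread of the other compound wells on the same plate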
D1 mod: allosteric modulators of human D1 dopamine receptor | B-score at 10 µM | P21728 | HEK293 D1, CRE-luciferase, dopamine EC30 potentiation; actives deviate in either direction | hit rate 5.9% among 58,000 | AID 641;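 active means luminescence count or its row- and column-corrected plate score outside the 99.7% band of the plate's sample wells, on either side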
Target sequence (P21728 whole entry, looked up): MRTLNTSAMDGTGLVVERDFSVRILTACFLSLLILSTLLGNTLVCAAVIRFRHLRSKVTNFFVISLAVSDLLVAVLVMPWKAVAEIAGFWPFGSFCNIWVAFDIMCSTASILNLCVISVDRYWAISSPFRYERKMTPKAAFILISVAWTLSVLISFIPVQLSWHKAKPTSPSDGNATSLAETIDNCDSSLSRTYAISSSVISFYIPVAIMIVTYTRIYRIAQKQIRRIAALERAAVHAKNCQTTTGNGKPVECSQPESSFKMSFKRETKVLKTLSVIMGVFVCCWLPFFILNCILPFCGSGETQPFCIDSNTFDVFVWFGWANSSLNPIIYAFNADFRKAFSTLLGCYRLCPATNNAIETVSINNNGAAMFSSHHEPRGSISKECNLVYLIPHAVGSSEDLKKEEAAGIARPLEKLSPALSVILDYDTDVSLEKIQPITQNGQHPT
ROCK2 blocker: inhibitors of human Rho kinase 2; O75116; hit rate 0.35% among 60,000; inhibition, % at 6 µM; AID 604; purified ROCK2, Kinase-Glo ATP depletion luminescence;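 active means inhibition above the screen-wide mean inhibition plus 3 SD, cut at about 18% in these data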;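 further: plate controls were DMSO wells for no effect and Y-27632 control wells after no-enzyme background subtraction for full effect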
D1 PAM confirm: D1 receptor (human) allosteric modulation, confirmed; luminescence at 10 µM; shares compounds with D1 mod; hit rate 88% among 2,200; HEK293 D1 CRE-luciferase, dopamine EC30 potentiation; active compounds read high;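 active means luminescence in either of two replicates above the same-plate mean plus 3 SD of the low-dose dopamine control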
D1 ag no DA: D1 (human) signaling in absence of dopamine; HEK293 D1 CRE-luciferase, luminescence, no dopamine; active compounds read high; AID 646; hit rate 0.8% among 1,900; luminescence at 10 µM; shares compounds with D1 mod; in the data active means luminescence above about 3900
Isoprot counter: alters isoproterenol CRE-luciferase response in HEK293 cells | shares compounds with D1 mod | hit rate 63% among 2,200 | HEK293 D1 CRE-luciferase, isoproterenol EC30 counter-screen | calls only at 10 µM | AID 647;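 active means luminescence in either replicate above plate mean of wells with a partly effective reference agonist dose plus 3 SD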;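 further: isoproterenol raises cAMP through native beta-adrenoceptor Gs so signal bypasses D1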
Starred values were filed as active, the others as inactive.

CCOc1ccc(OCC)c(NC(=O)CC2Oc3ccc(C)cc3NC2=O)c1 (configuration not stated) was read as PKA kinase inh 6, JNK3 inh 1, hDAT+cocaine -1.4, D1 mod 2.7*, ROCK2 blocker -1, D1 PAM confirm 6392, D1 ag no DA 1720 and Isoprot counter inactive.
Screening CCn1c(=NC(=O)c2ccc(N3C(=O)CCC3=O)cc2)sc2c(OC)ccc(OC)c21 returned PKA kinase inh -1, JNK3 inh 5, hDAT+cocaine -2, D1 mod 9.9*, ROCK2 blocker -1, D1 PAM confirm 22036*, D1 ag no DA 1820 and Isoprot counter active.
COC(=O)c1ccccc1Nc1cc(C)nc2nc(C)nn12 was read as PKA kinase inh 6, JNK3 inh 3, D1 mod 0.42 and ROCK2 blocker 4.
Screening Cc1cc(N2CCN(S(=O)(=O)c3ccc4c(c3)OCCO4)CC2)n2ncnc2n1 returned PKA kinase inh 6, JNK3 inh -1, hDAT+cocaine 0.46, D1 mod 4.1*, ROCK2 blocker 2, D1 PAM confirm 6428*, D1 ag no DA 1504 and Isoprot counter inactive.
For COC(=O)c1ccc(OCCn2cnc3ccccc3c2=O)cc1 the results were PKA kinase inh 3, JNK3 inh 15, hDAT+cocaine -0.28, D1 mod 5.2*, ROCK2 blocker 1, D1 PAM confirm 9464*, D1 ag no DA 2040 and Isoprot counter inactive.
For CCCCCCCNC(=O)COc1ccc2c(c1)C(=O)CC(C)(C)O2 the results were hDAT+cocaine 1.4.
`CCOc1ccc(-c2nc(C#N)c(NCC3CCCO3)o2)cc1` (configuration not stated) gave hDAT+cocaine 0.07.
Cc1ccc(NC2c3ncccc3C(=O)N2Cc2ccc(F)cc2)cc1 (configuration not stated) was read as PKA kinase inh 2, JNK3 inh -3, hDAT+cocaine 0.25, D1 mod 7.5*, ROCK2 blocker 1, D1 PAM confirm 10592* and Isoprot counter active.
`CC(C)(C)c1ccc(OCc2ccc(C(=O)N/N=C/c3ccc([N+](=O)[O-])cc3)o2)cc1` gave hDAT+cocaine 0.058.
For O=C(NCCCN1CCN(c2cccc(Cl)c2)CC1)C1CCC(=O)N1Cc1ccccc1Cl (configuration not stated) the results were PKA kinase inh 7, JNK3 inh -4, D1 mod -1.4 and ROCK2 blocker 4.
Screening COc1ccc(OC)c(S(=O)(=O)N2CCN(C)CC2)c1 returned PKA kinase inh 5, JNK3 inh -6, hDAT+cocaine 0.32, D1 mod 0.057 and ROCK2 blocker 7.
N#Cc1c(-c2cccs2)cc(C2CC2)nc1SCC(N)=O was read as hDAT+cocaine 1.1.
CCn1c(=O)c2ccccc2n2c(SCC(=O)NCc3cccs3)nnc12 was read as PKA kinase inh 12, JNK3 inh -1, hDAT+cocaine 0.3, D1 mod 4.7*, ROCK2 blocker 6, D1 PAM confirm 7672, D1 ag no DA 1452 and Isoprot counter inactive.
`N#Cc1cc2c(nc1SCC(=O)Nc1sc3c(c1C#N)CCC3)CCCCC2` gave PKA kinase inh 2, JNK3 inh -1, hDAT+cocaine -1.5, D1 mod 6*, ROCK2 blocker -1, D1 PAM confirm 10448*, D1 ag no DA 1704 and Isoprot counter active.
O=C1C2C3C=CC([C@@H]2C(=O)N1C1CC1)[C@H]1C(=O)N(C2CC2)C(=O)C31 (some centres not stated) was read as hDAT+cocaine 1.7.
CC1(NC(=O)c2cc(S(=O)(=O)N3CCCCC3)ccc2Cl)CCS(=O)(=O)C1 (configuration not stated) was read as hDAT+cocaine -0.62.
CCOc1ccc(N2C(=O)c3cccnc3C2Nc2ccc(F)cc2)cc1 (configuration not stated) was read as PKA kinase inh 10, JNK3 inh 1, hDAT+cocaine 1.3, D1 mod 0.012 and ROCK2 blocker 5.
Screening COc1cc(OC)c(C2=NOC(C(=O)O)C2)cc1Cl (configuration not stated) returned PKA kinase inh 1, JNK3 inh -3, hDAT+cocaine -0.37, D1 mod 0.5 and ROCK2 blocker -12.

Source: PubChem BioAssay (several laboratories)
